Assay results from PubChem BioAssay (NCATS).
Records with an inconclusive call do not appear. A call without a number means that no potency is given here. Unmarked numbers belong to inactive results. Activity calls are given as the source filed them. Calls come from the whole dose curve; as a rule, active = well fitted cell-killing curve with a large enough effect; inconclusive = small, poorly fitted or top-dose-only effect; inactive = flat fitted curve, though single readings scatter.

assay: Cellular viability qHTS for adrenocortical cancer (ACC) cell line SW-13 (AID 1963989); conditions: SW-13 ACC cells viability, CellTiter-Glo, 48 h; activity (max response): hits give low values; note: nearly all actives have a fitted effect of over 65% in size;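 for activity (max response): cells grown in serum-free medium with ITS supplement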
How it was run: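 48 h treatment, SW-13 in ITS/DMEM serum-free; doses up to 46 uM; readout CellTiter-Glo luminescence; curve fit four-parameter logistic.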
Potency is the fitted concentration of half-maximal effect.

SMILES | activity (max response) [%] | Potency
CC(C)(C)C(=O)CN1C(=O)[C@H](NC(=O)Nc2cccc(C(=O)O)c2)CN(C2CCCCC2)c2ccccc21 | 11.5 | 
OC[C@H]1O[C@@H](Oc2cc(O)cc(/C=C/c3ccc(O)cc3)c2)[C@H](O)[C@@H](O)[C@@H]1O | 7.59 | 
O=C(O)c1ccccc1-c1ccc(/C=c2\sc3nc4cc(Br)cnc4n3c2=O)o1 | -2.9 | 
COC(=O)C1=C(C)NC(C)=C(C(=O)OCCc2ccc(N3CCN(C(c4ccccc4)c4ccccc4)CC3)cc2)C1c1cccc([N+](=O)[O-])c1 (centres undefined) | 7.28 | 
CCCc1c(OCCCCc2nn[nH]n2)ccc(C(C)=O)c1O | -4.43 | 
O=c1[nH]nc2c3c(cccc13)NC(CN1Cc3ccccc3C1)=N2 | -23.2 | 
CCc1oc2ccccc2c1C(=O)c1cc(I)c(O)c(I)c1 |  | 5.8 µM (active)
O=C1C(O)=C(O)C(=O)C(O)=C1O | 13.8 | 
CCOc1ccccc1O[C@H](c1ccccc1)[C@H]1CNCCO1 | -2.45 | 
Clc1cccc(-c2ccc(-c3nnc(CCCc4ccc5cccnc5n4)o3)cc2)c1 | -11.9 | 
CN(C)N(C)C(=O)[C@@]1(Cc2ccccc2)CCCN(C(=O)[C@@H](Cc2c[nH]c3ccccc23)NC(=O)C(C)(C)N)C1 | -15.4 | 
O=C(O)CCCCN(CCc1ccccc1OCc1ccc(CCc2ccccc2)cc1)Cc1ccc(C(=O)O)cc1 | 9.06 | 
Cc1c(Cn2ccnc2)c2ccccc2n1CCC(=O)O | 15.3 | 
C[C@]12CC[C@@H]3c4ccc(O)cc4CC[C@H]3[C@@H]1C[C@@H](O)[C@@H]2O | -7.09 | 
O=C(O)c1ccc(O)c2ncccc12 | -6.62 | 
N#C[C@@H]1C[C@@H]2C[C@@H]2N1C(=O)[C@@H](N)C12CC3CC(CC(O)(C3)C1)C2 | 7.26 | 
CC(=O)Oc1ccc(C2(c3ccc(OC(C)=O)cc3)C(=O)Nc3ccccc32)cc1 | -6.19 | 
CN1CCC(=C2c3ccccc3CCc3cccnc32)CC1 | 5.98 | 
CC(C)N(CCCNC(=O)Nc1ccc(C(C)(C)C)cc1)C[C@H]1O[C@@H](n2ccc3c(N)ncnc32)[C@H](O)[C@@H]1O | -3.92 | 

assay: Cellular viability qHTS for adrenocortical cancer (ACC) cell line NCI-H295R (AID 1963990); conditions: CellTiter-Glo ATP luminescence, 48 h; series mostly up to 46.1 µM; note: nearly all actives have a fitted effect of over 60% in size
How it was run: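 Compound titrations (up to 46 uM final) are applied to NCI-H295R cultures for 48 h at 37C. Viable cell number is estimated by CellTiter-Glo signal, normalised to DMSO and doxorubicin controls.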

SMILES | Potency
CCCCC[C@H](O)/C=C/[C@H]1[C@H](O)CC(=O)[C@@H]1CCCCCCC(=O)O | inactive
CC(C)(C)C(=O)CN1C(=O)[C@H](NC(=O)Nc2cccc(C(=O)O)c2)CN(C2CCCCC2)c2ccccc21 | inactive
COc1ccc([C@@H](O)[C@@H](C)Oc2ccc([C@H]3O[C@H](c4ccc(O[C@H](C)[C@H](O)c5ccc(OC)c(OC)c5)c(OC)c4)[C@H](C)[C@H]3C)cc2OC)cc1OC | 1.78 µM (active)
OC[C@H]1O[C@@H](Oc2cc(O)cc(/C=C/c3ccc(O)cc3)c2)[C@H](O)[C@@H](O)[C@@H]1O | inactive
O=C(O)c1ccccc1-c1ccc(/C=c2\sc3nc4cc(Br)cnc4n3c2=O)o1 | inactive
O=C(CCNNC(=O)c1ccncc1)NCc1ccccc1 | inactive
COC(=O)C1=C(C)NC(C)=C(C(=O)OCCc2ccc(N3CCN(C(c4ccccc4)c4ccccc4)CC3)cc2)C1c1cccc([N+](=O)[O-])c1 (centres undefined) | inactive
Cc1ncc([N+](=O)[O-])n1CC(O)CCl (centres undefined) | inactive
CCCc1c(OCCCCc2nn[nH]n2)ccc(C(C)=O)c1O | inactive
O=c1[nH]nc2c3c(cccc13)NC(CN1Cc3ccccc3C1)=N2 | inactive
CN(Cc1ccccc1)C(=O)c1ccc(S(=O)(=O)Nc2ccccc2)cc1 | inactive
CN1CCN(CCC(=O)N2c3ccccc3Sc3ccc(C(F)(F)F)cc32)CC1 | 23.1 µM (active)
COc1ccc(-c2ccc3c(N4CCOC[C@@H]4C)nc(N4CCOC[C@@H]4C)nc3n2)cc1CO | 0.178 µM (active)
CCc1oc2ccccc2c1C(=O)c1cc(I)c(O)c(I)c1 | 6.51 µM (active)
CN1CCC[C@@H]1CCO[C@](C)(c1ccccc1)c1ccc(Cl)cc1 | 20.6 µM (active)
CS(=O)(=O)Nc1cc2occ(NC=O)c(=O)c2cc1Oc1ccccc1 | inactive
O=C1C(O)=C(O)C(=O)C(O)=C1O | inactive
CCOc1cc(/C=C2/C(=O)N(c3ccccc3)N=C2C)cc(Cl)c1OCC(=O)OC | inactive
CCOc1ccccc1O[C@H](c1ccccc1)[C@H]1CNCCO1 | inactive
O=C(c1cc(O)c(O)c(O)c1)c1ccc(O)c(O)c1O | inactive

SMILES | Potency
Clc1cccc(-c2ccc(-c3nnc(CCCc4ccc5cccnc5n4)o3)cc2)c1 | inactive
CN(C)N(C)C(=O)[C@@]1(Cc2ccccc2)CCCN(C(=O)[C@@H](Cc2c[nH]c3ccccc23)NC(=O)C(C)(C)N)C1 | inactive
O=C(O)CCCCN(CCc1ccccc1OCc1ccc(CCc2ccccc2)cc1)Cc1ccc(C(=O)O)cc1 | inactive
O=C(Oc1cccc2cccnc12)c1ccccc1 | 23.1 µM (active)
Cc1c(Cn2ccnc2)c2ccccc2n1CCC(=O)O | inactive
C[C@]12CC[C@@H]3c4ccc(O)cc4CC[C@H]3[C@@H]1C[C@@H](O)[C@@H]2O | inactive
Cc1onc(-c2ccccc2)c1-c1ccc(S(N)(=O)=O)cc1 | inactive
CCC[C@H](NC(=O)[C@@H]1[C@H]2CCC[C@H]2CN1C(=O)[C@@H](NC(=O)[C@@H](NC(=O)c1cnccn1)C1CCCCC1)C(C)(C)C)C(=O)C(=O)NC1CC1 | inactive
C[C@@]12CCC[C@H]1[C@@H]1CC[C@H]3C[C@@H](O)CC[C@]3(C)[C@H]1CC2 | inactive
CCCCCCn1c(=O)c2c(ncn2C)n(C)c1=O | inactive
Nc1nc(OCc2cc(Br)cs2)c2[nH]cnc2n1 | inactive
O=C(O)c1ccc(O)c2ncccc12 | inactive
Cc1[nH]cnc1CN1CCc2c(c3ccccc3n2C)C1=O | inactive
N#C[C@@H]1C[C@@H]2C[C@@H]2N1C(=O)[C@@H](N)C12CC3CC(CC(O)(C3)C1)C2 | inactive
CS(=O)(=O)c1ccc(-c2cnc(NCc3ccco3)n3cnnc23)cc1 | inactive
CC(=O)Oc1ccc(C2(c3ccc(OC(C)=O)cc3)C(=O)Nc3ccccc32)cc1 | inactive
CN(C)CCCOc1nn(Cc2ccccc2)c2ccccc12 | 14.6 µM (active)
CC(=O)SCC(CC(=O)c1ccc(C)cc1)C(=O)O (centres undefined) | inactive
CN1CCC(=C2c3ccccc3CCc3cccnc32)CC1 | inactive
CC(C)N(CCCNC(=O)Nc1ccc(C(C)(C)C)cc1)C[C@H]1O[C@@H](n2ccc3c(N)ncnc32)[C@H](O)[C@@H]1O | inactive
